Hits are enriched below; roughly 2.3% of the tested compounds scored in any of these assays.
FID counter – displaces DNA intercalator in HCV helicase counter-screen. DNA fluorescent intercalator displacement, fluorescence. inhibition, % at 7.9 µM. 290,000 tested, 0.17% active. AID 1845; in the data active = inhibition above about 37%;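 also: 0% = vehicle and 100% = reference compound; higher means more ethidium bromide displaced from hairpin DNA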
Rce1 inhib – inhibitors of yeast Ras-converting enzyme | Q03530 | AID 2563 | yeast membranes, quenched prenylated peptide cleavage fluorescence | calls only | 290,000 tested, 0.27% active;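 active = fall in fluorescence gain of 50% or more versus controls, with final raw signal at or below 3038400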;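 also: plate controls were neutral control wells for no effect and wells lacking membranes for full effect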
Target sequence (Q03530 whole entry, looked up): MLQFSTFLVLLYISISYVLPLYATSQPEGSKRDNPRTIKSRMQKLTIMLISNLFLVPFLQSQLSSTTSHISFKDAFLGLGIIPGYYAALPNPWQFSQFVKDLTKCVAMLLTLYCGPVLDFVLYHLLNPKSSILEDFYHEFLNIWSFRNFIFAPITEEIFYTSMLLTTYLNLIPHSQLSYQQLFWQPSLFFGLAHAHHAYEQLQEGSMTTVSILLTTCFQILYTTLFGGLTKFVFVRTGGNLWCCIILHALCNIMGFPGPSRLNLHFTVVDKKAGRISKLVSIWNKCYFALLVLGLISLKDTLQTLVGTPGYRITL
Kir21 block – inhibitors of mouse Kir2.1 inward-rectifier potassium channel. P35561. HEK293-Kir2.1, FluxOR thallium flux fluorescence; hits give low values. B-score at 10 µM. 310,000 tested, 0.85% active;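 active = fluorescence ratio B-score at or below minus 3 SD of library scores, with starting-brightness B-score within 2 SD, cut at about -4.2 in these data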;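 also: channel flux triggered by added potassium and thallium sulfate stimulus; B-score of peak minus minimum fluorescence over baseline after thallium stimulus; more negative B-score means stronger Kir2.1 block with less thallium influx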
M18AAP inhibitor – blocks P. falciparum M18 aspartyl aminopeptidase. inhibition, % at 7.35 µM. 290,000 tested, 1.2% active. recombinant PfM18AAP, H-Glu-NHMec fluorogenic cleavage;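 active = inhibition above the campaign mean inhibition over all tested compounds plus 3 SD, cut at about 28% in these data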;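 also: 0% = plate median of test compound wells and 100% = 2 mM ZnCl2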
The depositor's hits bear a star; i = inactive; / = no result given; + = active, no number; ! = not confirmed by another sample.

SMILES	FID counter	Rce1 inhib	Kir21 block	M18AAP inhibitor
Cc1ccc(-c2nnn(CC(=O)N(CC(=O)NC3CCCCC3)c3cnc4ccccc4c3)n2)o1	-31	i	0	32*
c1ccc(CN2CCN(CCOCCOc3cccc4ccccc34)CC2)cc1	23	i	-14*	2
O=C(Oc1cccc(C(=S)N2CCOCC2)c1)c1ccccc1	-26	i	-0.94	28*
c1cncc(CNCc2ccco2)c1	7	i	-0.76	5
O=C(NCCCN1CCOCC1)c1ccc2c(c1)N(Cc1ccccc1F)C(=O)c1ccccc1S2=O (configuration not stated)	12	i	0.1	-5
O=C(c1ccccc1)c1c2c(cc3sc4ccccc4[n+]13)-c1cccc3cccc-2c13	53*	/	/	12
CC(C)CN(CC(C)C)C(=O)Cc1coc2ccc3ccccc3c12	-24	i	-5.8*	3
COCc1nc2sc(C)c(C)c2c(=O)[nH]1	-3	i	0.09	-4
CC(=O)C(Cc1ccccc1)NC(=O)CN(C)Cc1ccccc1Cl (configuration not stated)	-31	i	-4.9*	0
COc1ccc(NCc2nc3ccccc3n2CCOc2ccccc2)cc1	-4	i	-4.5*	-3
C=CCNCCOc1c(C)cc(C)cc1Cl	-3	i	-2	1
Cc1cc(C)c(C#N)c(N2CCN(Cc3ccccc3)CC2)n1	-2	i	-4.5*	-1
O=C(O)CCC(=O)Nc1sc2c(c1C(=O)NCc1ccccc1)CCCC2	-37	i	-1.1	3
Cc1cccc(C(=O)NC(=S)NNC(=O)c2ccccc2Cl)c1	-2	i	-0.4	29*
NNC(=O)c1ccc(S(=O)(=O)N2CCc3ccccc32)cc1	-5	i	-0.99	-9
C/C=C/c1ccc(OCCN2CCc3ccccc3C2)c(OC)c1	10	/	-11*	1
O=C(CNc1cc(S(=O)(=O)N2CCOCC2)ccc1NCC1CCCO1)Nc1cccc(F)c1 (configuration not stated)	-20	i	-1.8	29*
Cn1c(N)c(S(=O)(=O)N2CCN(c3ccccc3F)CC2)c(=O)n(C)c1=O	0	i	-0.1	0
O=S(=O)(NCc1ccccc1)c1ccc(Cl)cc1	-13	i	-0.89	12
Cc1sc2cc3c(c(C(=O)c4ccccc4)[n+]2c1C)-c1cccc2cccc-3c12	20	i	-13*	2
NC(=S)NNc1cccc2cccnc12	9	i	0.8	14
Cc1ccccc1C(=O)NCC(=O)OCCOc1ccc(C(C)C)c(C)c1	/	i	-0.21	/
CN(Cc1ccco1)S(=O)(=O)c1csc(C(N)=O)c1	1	i	0.03	-1
CC1(C)CC[C@]2(C(=O)O)[C@H](O)C[C@]3(C)C(=CCC4[C@@]5(C)C[C@H](O)[C@H](O)[C@@](C)(CO)C5CC[C@]43C)[C@@H]2C1 (some centres not stated)	/	i	-0.82	/
CCCCCc1ccc(OCCCC[n+]2cccc(C)c2)c(CCCCC)c1	41*	/	-5.1*	4
SMILES	FID counter	Rce1 inhib	Kir21 block	M18AAP inhibitor
CCCCCC(=O)NNC(=S)NC(=O)c1ccccc1[N+](=O)[O-]	-13	i	-0.49	12
CN(C)C(=O)c1cc(F)ccc1Sc1cc(Cl)ccc1Cl	-12	i	-5.8*	-4
CC(C)N(C)Cc1nnnn1CC(=O)N(C)Cc1cccc(Cl)c1	-6	i	-0.26	-18
CCOC(=O)c1ccc2c(c1)n(CC)c(/C=C/N(C)c1ccccc1)[n+]2CC	3	i	0.62	3
COC(C/C=C\C(=O)[C@H](C)OCc1ccccc1)OC	/	+	-0.44	/
Cc1cc2oc(=O)cc(CN(C)Cc3cccc(F)c3)c2cc1C	-25	i	0.07	0
CSc1nc(SCC(N)=O)c2c3c(sc2n1)CN(C)CC3	9	i	-0.43	6
CCS(=O)(=O)Nc1c(C(=O)O)[nH]c2ccccc12	-19	+	0.84	-8
COc1ccccc1C1(CCNC(C)c2cccs2)CCOC(C(C)C)C1 (configuration not stated)	21	i	-8.9*	-4
O=Cc1cc(Br)c(OC(=O)N2CCOCC2)c(Br)c1	-4	i	-0.28	-18
CC1(C)CC(=O)C2=C(C1)NC(SCC(=O)Nc1ccccc1)=C(C#N)C21CCCCC1	-1	i	-1.3	2
O=C(C[n+]1cccc(O)c1)NCc1ccc(Cl)cc1	-1	i	-1.1	-8
CC1(C)Cc2c(sc(NC(=O)c3ccc(C(=O)c4ccccc4)cc3)c2C#N)C(C)(C)N1	38*	i	-0.69	3
COc1ccc(CCNC(=O)Cn2ccc3c(OC)cccc3c2=O)cc1OC	-15	i	-0.47	-16
COc1ccc(CNCc2ccncc2)c(OC)c1	0	i	0.39	-2
Cn1c(-c2ccc3c(c2)OCO3)cnc1NCc1cccc(Cl)c1	29	i	-2.7	3
CCc1ccccc1NC(=O)C1CCCN(c2nccc(C)n2)C1 (configuration not stated)	-16	i	-1.4	0

Source: PubChem BioAssay (several laboratories)
